# D2 PAM-1 = HTS Assay for Positive Allosteric Modulators of the Human D2 Dopamine Receptor: Primary Screen for Potentiators | D(2) dopamine receptor (Homo sapiens), P14416 | HEK293 T-REx D2, calcium flux, EC20 dopamine potentiation | potentiation, % at 10 µM | 340,000 tested, 0.34% active;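 active = potentiation over 3 SD above the plate norm, cut at about 30% in these data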; also: 0% is about no effect
# Target sequence (P14416 whole entry, looked up): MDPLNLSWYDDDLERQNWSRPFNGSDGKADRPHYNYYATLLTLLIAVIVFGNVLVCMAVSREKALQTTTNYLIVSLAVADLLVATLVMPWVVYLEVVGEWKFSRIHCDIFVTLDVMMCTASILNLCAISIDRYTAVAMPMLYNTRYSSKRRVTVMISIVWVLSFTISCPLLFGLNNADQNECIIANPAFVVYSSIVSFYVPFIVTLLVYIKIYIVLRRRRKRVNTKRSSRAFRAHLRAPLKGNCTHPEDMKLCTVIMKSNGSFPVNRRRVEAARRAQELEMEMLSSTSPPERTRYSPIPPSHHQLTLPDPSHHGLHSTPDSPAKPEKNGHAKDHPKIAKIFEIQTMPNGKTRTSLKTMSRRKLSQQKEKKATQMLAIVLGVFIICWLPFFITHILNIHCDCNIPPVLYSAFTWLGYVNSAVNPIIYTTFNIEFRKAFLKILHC
#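 Tetracycline-induced HEK293 T-REx cells force-coupled to calcium signalling expressed D2; compounds were pin-added after a 10 s baseline, read kinetically 180 s, then an EC20 dopamine challenge followed with a further 180 s calcium read.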
# D2 ag-1 = HTS Assay for Allosteric Agonists of the Human D2 Dopamine Receptor: Primary Screen for Agonists; HEK293 T-REx D2 cells, calcium flux agonist mode; activation, % at 2 µM; 340,000 tested, 0.53% active;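 active = activation over 3 SD above normal in the single-dose calcium agonist read, cut at about 30% in these data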; also: 0% is about no effect
#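 HEK293 Trex D2 cells, tetracycline-induced, o/n 30 C 5% CO2; no-wash Ca dye, RT 30–90 min; 10-cycle baseline, 23 nl cpd added, kinetic Ca read 180 s; agonist hits = positive Ca response.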
# D2 antag = HTS Assay for Allosteric Antagonists of the Human D2 Dopamine Receptor: Primary Screen for Antagonists; HEK293 TREx D2 cells, calcium flux, dopamine EC80; inhibition, % at 10 µM; 340,000 tested, 2% active; in the data active = inhibition above about 30%; inactive = below that, where a call was filed; also: 0% is about no effect
#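 Antagonism is scored as inhibition of an EC80 dopamine-evoked calcium signal in a force-coupled, tetracycline-inducible HEK293 T-REx D2 line, with compound present 180 s before agonist.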
# D2 ag-2 = Beta-Arrestin HTS for Positive Allosteric Modulators of the Human D2 Dopamine Receptor: Agonists; DiscoveRx PathHunter D2 beta-arrestin, luminescence, 90 min; 100% = 57 uM dopamine signal; activation, % (concentration not given with the values); 360,000 tested, 0.084% active; in the data active = activation above about 40%; inconclusive = between about 15% and that limit
#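 DiscoveRx PathHunter D2 beta-arrestin cells (2,100/well) attached overnight, then compound-stimulated 90 min at 37 C in HBSS/10 mM HEPES/0.1% Tween-20 buffer; beta-galactosidase complementation read by luminescence after 1 h at ambient temperature. Dopamine 57 uM final (EC100) as control.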
# D2 PAM-2 = Beta-Arrestin HTS for Positive Allosteric Modulators of the Human D2 Dopamine Receptor: Potentiators; DiscoveRx D2 beta-arrestin cells, luminescence, 90 min; 100% = 57 uM dopamine signal; potentiation, % (test concentration not listed); 360,000 tested, 0.23% active; AID 624464, 2012; in the data active = potentiation above about 50%; inconclusive = mostly about 30% to 49%
#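 D2 cells co-treated with compound plus 50 nM dopamine (EC20) for 90 min at 37 deg C to detect potentiation. Beta-arrestin recruitment was read as enzyme-fragment luminescence after 1 h at ambient temperature. Full response was set by 57 uM dopamine.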
# An asterisk follows results filed as active; u = inconclusive; x = no result shown. Rows were chosen to be rich in hits. Some 2.4% of all compounds tested hit in one or more screens of this group.
SMILES,D2 PAM-1,D2 ag-1,D2 antag,D2 ag-2,D2 PAM-2
O=C(c1ccc(Oc2ccccc2)cc1)c1nc2c(n1O)CCCC2,4,0,31*,5,1
COc1ccc(NC(=O)c2ccc3oc(=O)c(S(=O)(=O)c4ccc(C)cc4)cc3c2)cc1OC,2,0,x,x,x
O=C(Nc1ccccc1)c1cccc(N2C(=O)C3C4C=CC(C5CC45)C3C2=O)c1 (stereo unspecified),0,1,32*,2,-2
O=C(Nc1ccccc1)Nc1ccccc1Br,1,-4,42*,2,-4
Cc1ccc(CNC(=O)CN2C(=O)C3(SCC(=O)N3c3cc(C)cc(C)c3)c3ccccc32)cc1 (stereo unspecified),4,x,x,x,x
CCCOc1ccc(F)cc1-c1cc(C(=O)NCc2cccc(Cl)c2)[nH]n1,x,x,x,5,-8
COC(=O)c1ccc(Cl)c(NC(=O)C2CCN(S(=O)(=O)Cc3ccccc3)CC2)c1,1,-1,x,x,x
COc1cc(/C=C2/SC(=Nc3ccc(O)cc3)NC2=O)cc(OC)c1O,-25,51*,3,8,5
Cn1cc(S(=O)(=O)c2ccccc2)c(=O)c2cc(F)c(N3CCCCCC3)cc21,1,1,x,x,x
CCOC(=O)c1ccccc1NC(=O)CSc1ccc(-c2sc(-c3ccccc3)nc2C)nn1,-7,0,x,x,x
C(=Nc1ccc(Nc2ccccc2)cc1)c1ccc2ccccc2c1,-7,0,-9,10,52*
CN(C)S(=O)(=O)c1ccc(N2CCCC2)c(C(=O)NNC(=O)COc2ccccc2Cl)c1,3,-1,20,-2,-16
CC12CN3CC(c4ccccc4)(CN(C1)C3c1ccc(Cl)cc1)C2=O (stereo unspecified),17,1,x,x,x
CCc1noc(C)c1C(=O)N1CCN(S(=O)(=O)c2ccc(Br)cc2Cl)CC1,0,0,-17,-2,-6
CSc1ccccc1NC(=O)CSc1n[nH]c(C)c1[N+](=O)[O-],0,0,41*,-2,-6
Nc1c(C(=O)N2CCOCC2)sc2nc3c(cc12)CCC3,5,-1,8,1,-1
O=C(NCc1cccnc1)c1ccc(-c2cccc(Cl)c2Cl)o1,10,2,59*,-3,-29
COC(=O)c1ccc(CN2CCCC(C(=O)c3cc(F)ccc3OC)C2)cc1 (stereo unspecified),-22,1,17,-1,-3
CN(CCOc1ccccc1)CC(O)COc1ccccc1 (stereo unspecified),-29,2,51*,-4,-16
COc1ccc(NC(=O)COc2ccc(C(=O)NC3CCCc4ccccc43)cc2OC)cc1 (stereo unspecified),36*,-2,-2,-1,3
Cn1nnc2cc(C(=O)Nc3ccccc3)ccc21,11,1,13,-3,-2
FC(F)Oc1ccc(N=C2SCC3CCCCN23)cc1 (stereo unspecified),36*,-2,7,7,-3
COc1ccc(CNC(=O)/C=C/[C@H]2O[C@@H](n3ccc(=O)[nH]c3=O)[C@H](O)[C@@H]2O)cc1,x,x,x,-3,-7
CSc1ccccc1NC(=O)c1cnc2scc(C)n2c1=O,36*,-1,-5,1,-1
CCOc1ccc(S(=O)(=O)N2CCCCC2)cc1NC(=O)Cc1ccc(OC)cc1,x,x,x,4,4
SMILES,D2 PAM-1,D2 ag-1,D2 antag,D2 ag-2,D2 PAM-2
Cc1ccc(C(CC(=O)Nc2cc(C)cc(C)c2)N2Cc3ccccc3C2=O)cc1 (stereo unspecified),1,x,x,x,x
COc1cccc(OCC(=O)Nc2nnc3n2CCS3)c1,9,-1,x,x,x
COc1ccc(-c2[nH]c3ccccc3c2SCCNC(=O)c2ccc(S(=O)(=O)N(C)C)cc2)cc1,8,-2,x,x,x
O=C(O)CNC(=O)c1ccc(NC(=O)/C(=C/c2ccccc2)NC(=O)c2ccco2)cc1,3,1,3,-6,-11
CCCC(=O)C1=C(O)C(C(=O)OC)C(C)(C)CC1=NC(C)C (stereo unspecified),5,0,33*,0,0
Cc1ccccc1/C=C\c1nc2ccccc2c(=O)[nH]1,-7,1,33*,-1,-7
Cc1ccc(Cn2c(CCNC(=O)c3cccc(C)c3)nc3ccccc32)cc1,-4,-1,x,x,x
O=C(NCC(c1cccnc1)N1CCc2ccccc2C1)C(=O)Nc1ccc(F)cc1F (stereo unspecified),-4,-2,x,x,x
Cc1ccccc1NC(=S)NC1CCN(Cc2ccccc2)CC1,-27,0,78*,-1,-39
CCOC(=O)c1[nH]c(C)c(CCC(=O)Nc2ccccc2C(=O)OC)c1C,9,0,x,x,x
COc1ccccc1/C=N/NC(=O)c1ccc(Br)cc1,-13,-1,72*,-1,-15
Cc1cc2ccccc2n1CCNC(=O)COc1ccccc1,-18,0,39*,-6,-18
CN(C)c1ccc(CNC(=O)C2CCN(c3nnc(-n4cccc4)s3)CC2)cc1,-10,0,x,x,x
Cc1ccc(Oc2cnc3ccccc3n2)cc1,-6,1,-4,-3,-3
O=c1cc(CN2CCN(Cc3ccccc3)CC2)c2cc(Cl)ccc2o1,-7,-1,4,-8,-47
COc1ccccc1/C=C/CN1CCCC(CO)(CCc2ccccc2)C1 (stereo unspecified),-19,0,71*,4,-23
c1ccc(-c2ncc(CN3CCN(c4ccccn4)CC3)[nH]2)cc1,-25,10,89*,-1,-13
O=c1c2ccccc2nc(SCc2cc(F)cc3c2OCOC3)n1Cc1ccco1,-5,0,3,0,-4
CC1CCC(C(C)C)C(OC(=O)C[n+]2cc(-c3ccc(Cl)cc3)n3c2CCCCC3)C1 (stereo unspecified),-5,1,33*,1,-7
CN(C)CCCN1c2ccccc2CCc2ccccc21,-29,-2,60*,-7,-38
Nc1nc2c(ncn2[C@@H]2O[C@H](CNCc3ccc(Oc4cc(-n5cccn5)ncn4)cc3)[C@@H](O)[C@H]2O)c(=O)[nH]1,x,x,x,-7,-15
COc1ccc(OC)c(S(=O)(=O)N2c3ccccc3CC2C)c1 (stereo unspecified),-5,0,33*,-1,-1

# Screening results as filed in PubChem BioAssay.
